Shown are actives, neighbours in structure and some others; about 6.2% of the full set was active somewhere.
HT1080 IDH1KD tx: kills HT-1080 cells with IDH1 knockdown | Potency, µM (highest dose often 46.1 µM), for inactives: top-dose activity, negative = toxicity, actives largely listed as cytotoxic | 360,000 compounds, 2% hits | HT-1080 IDH1 knockdown viability, ATP luminescence, 48 h;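 also: 0% = DMSO wells and -100% = cell-free medium wells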
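After a 2 h attachment period, IDH1KD HT-1080 cells took pin-transferred compound for 48 h at 37 °C; ATP-based luminescence after 10 min room-temperature reagent incubation reported viability.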
HT1080NT lethal: kills 2HG-producing HT-1080-NT fibrosarcoma cells. HT-1080-NT fibrosarcoma viability, CellTiter-Glo ATP luminescence, 48 h. 360,000 compounds, 1.6% hits. Potency, µM (titrated, usually from 46.1 µM), inactives show at the highest dose activity, negative = less viability, hits mostly cytotoxic;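 also: NT is the 2HG producing partner of a matched IDH1 knockdown line; 0% = DMSO-treated cells and -100% = media-only wells without cells; nearly all actives have a fitted effect of over 55% in size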
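Toxicity toward the 2HG-producing NT line was scored as %Activity, normalised to DMSO and no-cell wells, from CellTiter-Glo luminescence after 48 hours' treatment.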
KB-V1 MDR tox: KB-V1 MDR subline cytotoxicity; Potency, µM (top dose mostly 46.1 µM), actives largely listed as cytotoxic; KB-V1 MDR cells viability, CellTiter-Glo, 72 h; 400,000 compounds, 3.4% hits; also: % is scaled to controls: 0 for no effect and ±100 for the full control effect; nearly all actives have a fitted effect of over 60% in size
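KB-V1 cells (P-gp-expressing MDR subline of KB-3-1) in phenol-red-free DMEM with 10% FBS were exposed to library compounds over a concentration series for 72 h at 37 degrees C. Viability read by CellTiter-Glo luminescence; concentration-effect curves fitted after normalization.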
KB-3-1 tox: KB-3-1 parental cell cytotoxicity | KB-3-1 viability, CellTiter-Glo ATP luminescence, 72 h | Potency, µM (titrated, usually from 46.1 µM), most hits filed as cytotoxic | 400,000 compounds, 1.4% hits | AID 1347075; also: % is scaled to controls: 0 for no effect and ±100 for the full control effect; nearly all actives have a fitted effect of over 60% in size
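Using CellTiter-Glo luminescence, growth of non-resistant KB-3-1 adenocarcinoma cells is assessed 72 h after pin-tool compound addition at 37 °C. Normalized responses across the concentration series yield fitted curves.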
ATXN2 expr inh: ATXN2 expression inhibition; HEK-293 ATXN2-luciferase reporter, luminescence, 24 h; Potency, µM (doses to about 57 µM), without a hit: top-dose activity change, negative = inhibition, most hits filed as inhibitors; 360,000 compounds, 0.72% hits; AID 1745845; also: % is scaled to controls: 0 for no effect and ±100 for the full control effect; nearly all actives have a fitted effect of over 55% in size
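qHTS (up to 57 uM final) was run with 24 h compound exposure of reporter cells at 37 °C. Each well was multiplexed: SteadyGlo luminescence measured ATXN2-luciferase expression after a fluorogenic Gly-Phe-AFC viability readout (25 uM final).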
ATXN viability: cell viability loss in ATXN counter-screen | S2 cells (HEK-293 line with an ATXN2-luciferase reporter) viability, CellTiter-Fluor protease fluorescence, 24 h | Potency, µM (doses to about 56.7 µM), usual class: cytotoxic | 400,000 compounds, 0.49% hits | AID 651635; also: nearly all actives have a fitted effect of over 40% in size
The depositor's hits bear a star; i = inactive; ? = inconclusive; / = not tested or not shown. Calls follow the shape of the dose curve; as a rule, active = well fitted curve in the direction sought with a large enough effect; inconclusive = small, poorly fitted or top-dose-only effect, or another doubt; inactive = no such curve, though single readings can be large; an effect the other way counts as inactive or inconclusive. Potency is read from the fitted curve at half-maximal effect.

SMILES	HT1080 IDH1KD tx	HT1080NT lethal	KB-V1 MDR tox	KB-3-1 tox	ATXN2 expr inh	ATXN viability
Cc1ccc(-c2cnc(C3CC3)o2)cc1S(=O)(=O)Nc1ccc(F)cc1Cl	/	/	?	i	-5%	i
COc1cccc(-c2cc(=O)c3cc(NC(=O)c4ccc(N(C)C)cc4)ccc3[nH]2)c1	0.73µM*	1.3µM*	i	i	-32%	?
CC(=O)Nc1ccccc1OCCOc1ccc(Br)cc1	-46%	-26%	18µM*	?	-30%	i
CCOC(=O)c1c(NC(=O)CN2C(=O)NC3(CCC(C)CC3)C2=O)sc(C)c1-c1ccc(C)cc1 (centres undefined)	0%	-5%	i	i	-4%	i
COc1ccccc1-c1cc(NC(C)=O)c2ncc(-c3ccccc3)n2c1	?	23µM*	?	i	-21%	?
O=S1(=O)CC(N2CCSCC2)CN1Cc1cn(Cc2ccccc2)nn1 (centres undefined)	2%	16%	i	i	11%	i
CCCOc1cccc(-c2nn(-c3ccccc3)cc2/C=C(\C#N)C(=O)NCCCn2ccnc2)c1	-21%	-13%	18µM*	i	-15%	i
CCOc1ccc(N2CC(C(=O)Nc3ccc4c(c3)OCCO4)CC2=O)cc1 (centres undefined)	1%	-5%	i	5.2µM*	3%	i
COc1ccc(C(=O)c2ccc3oc(-c4ccc(OC)cc4)c(-c4ccc(O)cc4)c3c2)cc1	5%	9%	?	18µM*	?	?
N#Cc1cnn2c(-c3ccc(Cl)cc3Cl)ccnc12	1%	24%	16µM*	i	-26%	i
Cc1cc(F)ccc1S(=O)(=O)Nc1ccc2oc3c(c2c1)CC(C)CC3 (centres undefined)	/	/	?	i	?	32µM*
CCOc1ccc(S(=O)(=O)Nc2ccc3c(c2)n(C)c(=O)n3C)cc1	-24%	?	15µM*	?	6%	i
Cc1ccc(CNC(=O)C2CCCN(S(=O)(=O)c3ccc4c(ccn4C)c3)C2)cc1 (centres undefined)	/	/	i	i	12%	i
Cc1nn(-c2ccccc2)c(C)c1NC(=O)COC(=O)C1CC(=O)N(CCc2ccccc2)C1 (centres undefined)	6%	10%	i	i	10%	i
CCOC(=O)N(C)c1c(CC)nc2c(OCc3ccccc3OC)cccn12	0%	-19%	?	i	?	i
CC(C)[C@H](NC(N)=O)C(=O)Nc1cccc(S(=O)(=O)NC2=NCCCCC2)c1	3%	10%	i	i	-4%	i
O=C(Nc1cccnc1)c1cc(-c2ccccc2)on1	-16%	-3%	i	i	16%	i
CCC1Nc2ncnc(N3CCc4ccccc4C3)c2N(Cc2ccc(Cl)cc2)C1=O (centres undefined)	-13%	-21%	i	?	?	?
CC(=NNC(=O)c1ccncc1)c1ccc(O)cc1O	?	-18%	i	?	14µM*	i
O=C(N/N=C/c1ccc[nH]1)c1ccc(COc2cccc3cccnc23)cc1	5.2µM*	?	i	2.3µM*	7.5µM*	?
CCc1ccc(N2CC(c3nc4ccccc4n3Cc3ccccc3C)CC2=O)cc1 (centres undefined)	/	/	i	i	?	?
OC1(c2cccnc2)CCN(Cc2ccc3c(c2)CN(Cc2cccc(C(F)(F)F)c2)CCO3)CC1	/	/	/	/	/	i
O=C(Nc1ccc(F)cc1)Nc1nnc(COc2ccccc2F)s1	15µM*	?	?	i	/	i
CCN(CC)c1ccc(NC(=O)c2ccco2)c(C)c1	-10%	4%	i	i	18%	i
COC(CNC(=O)c1cccnc1)OC	6%	1%	i	i	/	i
SMILES	HT1080 IDH1KD tx	HT1080NT lethal	KB-V1 MDR tox	KB-3-1 tox	ATXN2 expr inh	ATXN viability
NC(Cc1ccc(F)cc1)c1csc(Nc2cc(Oc3ccccc3)ncn2)n1 (centres undefined)	16µM*	?	?	?	?	28µM*
CC(C)=CCC[C@@](C)(O)[C@H]1CC=C(C)CC1	/	/	/	/	28%	i
Cc1ccc(NCC(=O)N/N=C\C(Br)=C\c2ccccc2)cc1	16µM*	?	i	i	?	?
Cc1ccccc1NC(=O)c1cccc(OCc2c(C)noc2C)c1	11%	11%	i	i	5%	i
O=C(N=Nc1c(O)[nH]c2ccc(Br)cc12)c1cc(-c2cccs2)nc2ccccc12	13µM*	?	?	?	11µM*	10µM*
CCOc1ccccc1C(=O)Nc1ccc2nc(N3CCN(c4ncccn4)CC3)cc(C)c2c1	?	?	8.2µM*	15µM*	14µM*	?
Cc1nc2c(OCc3cccc(Cl)c3)cccn2c1N(C)Cc1cccs1	?	?	18µM*	?	?	?
c1ccc(CN=C(NCc2ccccc2)NCc2ccccc2)cc1	16µM*	?	i	?	?	i
O=C(NCc1ccco1)c1ccc(CS(=O)(=O)Cc2ccc(Cl)cc2)o1	-46%	0%	15µM*	i	6%	i
Cc1ccc(Nc2nc(-c3sc(C)nc3C)cs2)cc1	1.8µM*	1.5µM*	1.8µM*	2.3µM*	/	/
Cc1nc(NC(=O)c2ccco2)sc1-c1csc(Nc2ccc(Cl)cc2Cl)n1	?	?	?	i	-16%	?
CC(=O)Nc1cccc(C(=O)OCc2csc(CC(=O)Nc3ccccc3C)n2)c1	-9%	0%	21µM*	i	-6%	i
CCOc1ccc(/C=C2\SC(=S)N(CCCC(=O)NCCCN3CCOCC3)C2=O)cc1	16µM*	?	i	i	8.9µM*	?
CCN(CC)CCC(=O)N1c2ccccc2Sc2ccc(Cl)cc21	21µM*	?	?	i	-3%	i
COc1ccc(F)cc1-c1cc(NC(C)=O)c2ncc(-c3cc(OC)c(OC)c(OC)c3)n2c1	-2%	?	i	7.3µM*	-5%	?
COc1ccc(OC)c(S(=O)(=O)N2CCN(c3ccccc3)CC2)c1	7%	10%	i	i	51%	/
CCOC(=O)c1sc2nc(CSc3ccccc3)nc(N3CCCN(C)CC3)c2c1C	-23%	-15%	i	i	/	35µM*
